Growth data for nine compounds are collected here from PubChem BioAssay (NCI).

Experiment in all cases: NCI-60 one-dose screen, 48 h (100 = growth as untreated, 0 = no growth, -100 = all killed)
Assay [1] has as its system SR leukemia. Particulars: 10 µM unless noted.
In assay [2] the test system is RPMI-8226 leukemia. To be noted: 10 µM unless noted.
Assay [3] concerns OVCAR-8 ovarian. Particulars: 10 µM unless noted.
Assay [4] relates to SK-OV-3 ovarian. Particulars: 10 µM unless noted.
Assay [5] relates to IGROV1 ovarian. To be noted: 10 µM unless noted.
The subject of assay [6] is OVCAR-3 ovarian. Particulars: 10 µM unless noted.
Assay [7] concerns HS 578T breast. To be noted: 10 µM unless noted.
The subject of assay [8] is NCI/ADR-RES ovarian. To be noted: 10 µM unless noted.
In assay [9] the test system is T-47D breast. To be noted: 10 µM unless noted.
Assay [10] concerns BT-549 breast. Particulars: 10 µM unless noted.
Assay [11] concerns MDA-MB-435 melanoma. Particulars: 10 µM unless noted.
Assay [12] relates to SW-620 colon. Particulars: 10 µM unless noted.
The subject of assay [13] is MCF7 breast. To be noted: 10 µM unless noted.
In assay [14] the test system is HCT-116 colon. Particulars: 10 µM unless noted.
The subject of assay [15] is HCC-2998 colon. Particulars: 10 µM unless noted.
Assay [16] deals with KM12 colon. To be noted: 10 µM unless noted.
The subject of assay [17] is OVCAR-4 ovarian. To be noted: 10 µM.
Assay [18] has as its system OVCAR-5 ovarian. Particulars: 10 µM unless noted.

This is part of a sample that, as a whole, favours compounds with a hit. Of some 83,000 tested, about 20% had one in any assay.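 Plates (96-well) were seeded with cells, treated with compound at one concentration, and incubated for 48 hours before percent growth was determined.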 Unmarked numbers belong to inactive results. The source made the active and inactive calls. How the source made its calls: active means growth percent below 10; inactive means the rest.

As for `CCOC(=O)c1cnc2ccc(Br)cc2c1Nc1cccc(S(N)(=O)=O)c1`, the growth in assay [1] is 94.6%; in [2] it was 97%; in assay [3], 92.8%; in [4] it was 105%; in assay [5], 99.6%; in [6] it was 102%. Besides, the growth was 98.5% in assay [7]; 97.4% in assay [8]; 81.4% in assay [9]; 96.3% in assay [10]; 101% in assay [11]; 99.2% in assay [12]. The growth in assay [13] was 93.8%; in [14] it was 85.6%; in assay [15], 115%; in assay [16], 96%.

In the case of `Nc1nc(Cl)c2ncn(Cc3cc4c(cc3I)OCO4)c2n1`, the growth in assay [1] is 9.76% (active); in assay [2], 34.8%; in assay [3] it was 60.7%; in assay [17], 79.7%; in assay [4], 58.7%; in assay [5], 83.2%. In addition, the growth in assay [6] is 41.9%; in assay [7], 81.2%; in [8], 58%; in assay [9], 30.9%; in assay [11], 34.6%; in assay [12], 18.3%. Moreover, the growth was 18.9% in assay [13], 16.7% in assay [14], 76.4% in assay [15] and 9.48% (active) in assay [16].

On to `CCN(CC)CCCC(C)Nc1c2ccc(C)cc2nc2ccc(OC)cc12` (stereo not given), for which the growth in [1] was 4.33% (active); in [2], 1.21% (active); in assay [3], 34.3%; in [17], -6.2% (active); in [4], 55.7%; in [6], 28.9%. In addition, the growth in assay [7] was 0.397% (active); in assay [8] it was 64%; in [9] it was 70.7%; in [10] it was 73%; in assay [11], 10.2%; in [12], -41.4% (active). Also, the growth in [13] is 4.31% (active); in [14], 16.6%; in [15], 34.9%; in assay [16] it was 16.4%.

On to `CC[C@@](C)(NC(=O)[C@H](C)NC(=O)CCNC(=O)C(C)(C)NC(=O)[C@H](C)NC(=O)[C@@H]1CCCN1C(=O)[C@@](C)(CC)NC(=O)[C@H](Cc1ccccc1)NC(=O)C1CCCN1C(=O)C(C)(C)NC(=O)C1CCCN1C(=O)C(C)(C)NC(C)=O)C(=O)NCCC(=O)N[C@@H](CC(C)C)C(=O)NC(C)(C)C(=O)NCCC(=O)N[C@@H](CC(C)C)C(=O)NC(C)(C)C(=O)NC(C)(C)C(=O)N[C@@H](CC(C)C)C(=O)NCCC(=O)NCO` (stereo not given in full), for which the growth in [1] was -50.9% (active); in assay [2] it was -55.5% (active); in [3], -82% (active); in assay [17], -96.5% (active); in assay [5] it was -71.9% (active); in [6], -100% (active). In addition, the growth in assay [7] is -60.6% (active); in assay [8], -93.3% (active); in assay [9], -66.9% (active); in assay [10], -97.3% (active); in assay [11], -89.2% (active); in assay [12], -79.2% (active). The results for the growth in assay [14], in assay [15] and in [16] were -94.6% (active), -96.1% (active) and -94.8% (active), respectively.

On to `CCOC(=O)CC(c1ccccc1)C(C#N)c1ccccc1` (stereo not given), for which the growth is 97.3% in [1]; 91.3% in [2]; 99.2% in [3]; 98.7% in assay [17]; 95.1% in [4]; 108% in assay [5]. In addition, the growth in assay [6] is 98.9%; in assay [7], 89.4%; in assay [8], 109%; in assay [9], 89.6%; in assay [11] it was 96.4%; in assay [12] it was 95.3%. The growth in [13] is 99.8%; in assay [15], 114%; in [16] it was 92.3%.

Consider `O=S(=O)(NCc1ccccc1)c1ncnc2nc[nH]c12`, for which the growth in assay [1] is 105%; in assay [2] it was 99.2%; in [3], 87.2%; in assay [18], 106%; in assay [4], 108%; in assay [6], 111%. Moreover, the growth in assay [7] is 116%; in assay [8], 97.4%; in [9], 107%; in [10], 93.7%; in assay [11], 110%; in [12] it was 103%. Moreover, the growth in [13] is 98.1%; in [14], 108%; in assay [15] it was 101%; in [16], 101%.

As to `C#CCNC(=O)CC[C@@H](C)[C@H]1CC[C@H]2[C@@H]3CC[C@@H]4CC(=O)CC[C@]4(C)[C@H]3CC[C@]12C`, the growth in assay [1] is 24.9% [100 µM]; in [2], -32.9% [100 µM] (active); in assay [3], -21.7% [100 µM] (active); in assay [18] it was -45.4% [100 µM] (active); in assay [4], 11.3% [100 µM]; in [5], -64% [100 µM] (active). The growth in [6] is -72.6% [100 µM] (active); in assay [8] it was -28.7% [100 µM] (active); in assay [9], 4.15% [100 µM] (active); in assay [10] it was -60% [100 µM] (active); in assay [11], -39.7% [100 µM] (active); in assay [13], -6.31% [100 µM] (active). The growth is -1.19% [100 µM] (active) in assay [14], 0.203% [100 µM] (active) in assay [15] and -26.6% [100 µM] (active) in [16].

With `O=C1NC(=O)C(Cc2ccc(OCc3ccc(-c4cc(F)c(F)c(F)c4)cc3)cc2)S1` (stereo not given), the growth in assay [1] was 83.8%; in [2] it was 69%; in assay [3], 90.2%; in [17] it was 68.7%; in assay [4], 87.5%; in assay [5], 69.3%. The growth in assay [6] is 88.3%; in assay [7] it was 83.5%; in [8], 82.1%; in assay [9], 57.6%; in assay [11], 99%; in [12] it was 95.2%. In addition, the growth in [13] is 83.9%; in [14], 83.9%; in assay [15], 97.3%; in assay [16], 81.9%.

Turning to `O=C(NCCCNC(=O)OCc1ccc2c(Br)cc(Br)c(O)c2n1)OCc1ccc2c(Br)cc(Br)c(O)c2n1`, the growth in [1] was 5.95% (active); in [3], -14.6% (active); in assay [18], -63% (active); in [17], -77.6% (active); in [4], 20.2%; in assay [5], -87.7% (active). Further, the growth in assay [6] was -69.3% (active); in [7], -19.1% (active); in assay [8], -29% (active); in [9], -58.2% (active); in assay [11], -71.2% (active); in assay [12] it was -44.7% (active). The growth is -28.1% (active) in assay [13], -66% (active) in assay [14] and -42.5% (active) in assay [15].
